# PubChem BioAssay AID1498 (National Center for Advancing Translational Sciences (NCATS), 2009)
# Records with an inconclusive call do not appear. Calls of active or inactive are those of the source. The call rests on the fitted dose curve.
# Assay: Confirmation Concentration-Response Assay for Modulators of Lamin A Splicing
# Settings: HeLa lamin A splicing GFP/RFP minigene, Acumen, 48 h; RFP activity: RFP channel at top concentration, at 46.1 µM; ratio activity: GFP/RFP ratio at top concentration, at 46.1 µM; series mostly up to 46.1 µM; GFP activity change, negative = decrease: at the top concentration
# Source text: NCGC Assay Overview: Hutchinson-Gilford Progeria Syndrome (HGPS) is a pediatric premature aging disease caused by a spontaneous mutation in the lamin A/C (LMNA) gene. The mutation activates a cryptic splice site in the LMNA pre-mRNA which results in production of a pre-lamin A protein that cannot be processed properly. The mutant protein accumulates in the nucleus and negatively affects numerous cellular functions. Correction of the splicing defect in HGPS patient cells using a targeted oligonucleotide (exo11) leads to reversal of the cellular disease phenotypes. To identify small molecule modulators of aberrant LMNA splicing, a homogenous assay was constructed in HeLa cells that used a GFP containing minigene to report on correction of aberrant splicing in lamin A and a RFP (DsRed2) to report on cell viability, uniformity and nonspecific effects on the assay signal. This assay was adapted to laser-scanning microplate cytometry (Acumen, TTP Labtech) where miniaturization of the assay to a 1,536-well plate format was possible. Select compounds active in the primary screen (AID 1487) were chosen for confirmation based on potency, efficacy, SAR and activity in other assays in PubChem and at NCGC. References: Bowen, W. P.; Wylie, P. G. Application of Laser-Scanning Fluorescence Microplate Cytometry in High Content Screening. Assay Drug Dev Technol 2006;4:209-221. Scaffidi P, Misteli T. Reversal of the cellular phenotype in the premature aging disease Hutchinson-Gilford progeria syndrome. Nat. Med. 2005;11:440-445.
# NCGC Assay Protocol Summary: Reagents/Controls: Stable clones expressing DsRed2 and lamin A-EGFP were generated by Cell and Molecular Technologies in S3 HeLa cells. HeLa cells were prepared for the assay when they were 70-90% confluent. The cells were counted and resuspended in Opti-MEM I (no phenol red; Gibco), 2% FBS, 1% penicillin/ streptomycin (Gibco) at concentration of 120 cells/uL concentration. The suspension was passed through a Falcon basket filter with pore size 40um (Beckton Dickson). Control titrations: column […] 1536-well plate contained a sixteen point titration (1:2 dilutions) in duplicate of ancitabine (Sigma: A8598) beginning at 40 uM final concentration. Column 2 contained a sixteen point titration (1:2 dilutions) of cycloheximide beginning at 1.4 mM final concentration. Column 3 contained ancitabine at 40 uM and column 4 contained was the vehicle control (0.5% DMSO final concentration). Assay Steps: 5 uL of HeLa cells were plated in Aurora LoBase black clear bottom (cyclic-olefin polymer) 1536-well plates at a final density of 600 cells/well. Controls and library compounds were added with a 1536-well pin array using the Kalypsys pin-tool. The plates were then incubated for 48 hrs in a cell-culture incubator (37 °C; 5% CO2, 98% humidity). Following incubation the plates were read on the Acumen Explorer using the 488 nm laser. Data was collected on objects between 10 and 100 um in size. Cell objects were defined by a 15 um width x 10 um depth filter. The ratio of the total object intensity in PMT1 (500-530 nm emission; GFP) over PMT3 (575-640 nm emission; RFP) was calculated for analysis. Keywords: NIH Roadmap, MLSCN, MLI, MLSMR, qHTS, NCGC, lamin A, Progeria, RNA splicing.
SMILES,ratio activity [%],RFP activity [%],"GFP activity change, negative = decrease"
Cc1cccc(C)c1OC[C@H](C)N,-11.5,-24.1,-32.5% (inactive)
O=C(COc1ccc(Br)cc1)NNC(=S)NC(=O)c1ccccc1[N+](=O)[O-],-24.6,11.7,-24.3% (inactive)
CC(C)(C)n1nnnc1C(c1ccc2ncccc2c1)N1CCSCC1 (configuration not stated),-14.8,-8.12,-12.4% (inactive)
Cc1cc(/C=N/n2cnnc2)c(C)n1-c1cccc(C(=O)O)c1,-3.02,-18.9,-22.5% (inactive)
O=C(Nc1ccc(F)cc1)c1nc[nH]c1C(=O)Nc1ccccc1[N+](=O)[O-],-10.8,-25.1,-23.1% (inactive)
Cn1c(Sc2ccccc2Cl)c(C=O)c2ccccc21,0.328,-2.07,-13.3% (inactive)
Cc1nc2ccc(NC(=O)c3ccc(Cl)c(S(=O)(=O)N(C)c4ccccc4)c3)cc2s1,-11.5,-26.7,-33.3% (inactive)
O=C(CCCN1CC=C(n2c(=O)[nH]c3ccccc32)CC1)c1ccc(F)cc1,-13.7,-6.45,-20.4% (inactive)
Cc1cc(Nc2ccccc2)nc2cc(O)ccc12,-18.8,11.6,-18.1% (inactive)
COc1ccc(C=C(c2nc3ccccc3s2)c2nc3ccccc3s2)cc1O,-10.5,-2.53,-13.6% (inactive)
CC1=NS(=O)(=O)c2cc(Cl)ccc2N1,-9.16,-10.7,-18.6% (inactive)
Cc1noc(C)c1-c1ccc2ncnc(NCc3ccc(C(C)(C)C)cc3)c2c1,-12.9,-7.69,-6.32% (inactive)
CC(=O)Nc1ccc(-c2csc(NC(=O)C3CCN(S(=O)(=O)c4cccs4)CC3)n2)cc1,-13.5,16.5,-2.98% (inactive)
Cc1ccc(S(=O)(=O)N(CC(=O)Nc2ccccc2C(=O)O)c2cccc(Cl)c2C)cc1,-14.3,26.8,7.34% (inactive)
